Several values for one entry are separate records, joined by “and”; a condition that tells them apart may be missing. Equal values may be shown once. Records with an inconclusive call do not appear. Unmarked numbers belong to inactive results. Activity calls are given as the source filed them. Calls follow the shape of the dose curve; as a rule, active = well fitted cell-killing curve with a large enough effect; inconclusive = small, poorly fitted or top-dose-only effect; inactive = flat fitted curve, though single readings scatter.
Assay: Cellular viability qHTS for adrenocortical cancer (ACC) cell line SW-13 (AID 1963989); also: nearly all actives have a fitted effect of over 65% in size;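 as to activity (max response): cells grown in serum-free medium with ITS supplement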
Conditions: SW-13 ACC cells viability, CellTiter-Glo, 48 h; activity (max response): hits give low values
Procedure, shortened: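 Compound titrations (up to 46 uM final, in DMSO) were applied to SW-13 cells for 48 h at 37C/5% CO2. Reading used CellTiter-Glo after 20 min at room temperature; fitted curves yielded IC50 and efficacy.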
% is scaled to controls: 0 for no effect and ±100 for the full control effect; potency is read from the fitted curve at half-maximal effect.

`COc1cc(C[C@@H](C)N)c(OC)cc1C` and `COc1cc2c(cc1F)C(c1ccccc1Cl)=Nc1c(n[nH]c1C)N2` are the same in activity (max response): -18.7% for the first, -18.7% for the second.

Going from `NCC(O)c1ccc(O)cc1` (stereo not given) to `NCC(CC(=O)O)c1ccc(Cl)cc1` (stereo not given), the activity (max response) falls from 9.24% to -6.89%.

Compared with `COc1ccccc1N1CCNCC1`, `CCC(=O)OC1(c2ccccc2)CCN(C)CC1` is higher in activity (max response): -19.4% for the first, -11.5% for the second.

Compared with `CCC1(c2ccccc2)C(=O)N(COC)C(=O)N(COC)C1=O`, `CCN(CC)CCOC(=O)C(C)(c1ccccc1)c1ccccc1` is lower in activity (max response): -1.61% for the first, -13.3% for the second.

Compared with `NCc1cccnc1`, `Nc1ccccc1` is higher in activity (max response): 4.01% for the first, 7.78% for the second.

First: NP(N)(=O)NC(=O)c1ccc(F)cc1
Second: CCN(C(C)=O)c1cccc(-c2ccnc3c(C#N)cnn23)c1
The activity (max response) of the first is higher: 6.62% for the first, -7.67% for the second.

Going from `CN1C(=O)NC(=O)C(C)(C2=CCCCC2)C1=O` (stereo not given) to `CC(C)=CC1C(C(=O)OCN2C(=O)C3=C(CCCC3)C2=O)C1(C)C` (stereo not given), the activity (max response) falls from -0.484% to -13.2%.

First: ClC1=C(Cl)C2(Cl)C(CBr)CC1(Cl)C2(Cl)Cl (stereo not given)
Second: C[C@]12CC[C@H]3[C@@H](CC[C@@]45O[C@@H]4C(O)=C(C#N)C[C@]35C)[C@@H]1CC[C@@H]2O
The activity (max response) of the first is higher: -7.86% for the first, -12.1% for the second.

First: Cc1ccc(N=CN(C)C=Nc2ccc(C)cc2C)c(C)c1
Second: CN1[C@H]2CC(O)C[C@H]1[C@H]1O[C@H]12 (stereo not given in full)
The activity (max response) of the first is lower: 9.45% for the first, 10.2% for the second.

In the case of `COc1ccc2c3c1O[C@H]1[C@@H](O)C=C[C@H]4[C@@H](C2)N(C)CC[C@@]341`, the Potency is reported as 14.1 µM (active).
With `CCC(OC(C)=O)C(CC(C)NC)(c1ccccc1)c1ccccc1` (stereo not given) the Potency was 28.2 µM (active).
With `Oc1ccc(Cl)cc1Cc1ccccc1` the Potency was 35.5 µM (active).
With `C[C@@]12OC(=O)[C@]1([C@@H](O)[C@@H]1C=CCCC1)NC(=O)[C@@H]2CCCl` the Potency was 0.501 µM (active).
In the case of `COC12C(COC(N)=O)C3=C(C(=O)C(C)=C(N)C3=O)N1CC1C2N1C` (stereo not given), the Potency is reported as 25.1 µM (active).
With `O=C(Nc1ccncc1)C(=O)c1cn(Cc2ccc(Cl)cc2)c2ccccc12` the Potency was 0.126 µM (active).

For `COc1ccc(C(=O)N2CCCC2=O)cc1`, the activity (max response) was -6.45% and 13%.

Reference: PubChem BioAssay (NCATS)
